# Source: PubChem BioAssay (Tox21)
# A number with no mark means an inactive call. Inconclusive results are not listed. Where a call stands in place of a potency, no number is given. Activity calls are given as the source filed them. Unless noted, the call rests on the fitted dose curve; in most records, active means well fitted curve in the direction sought with a large enough effect in the repeat runs; inconclusive means weak or mixed curves; inactive means no such curve, though single readings can be large; an effect the other way counts as inactive or inconclusive.
# How the values were obtained:
# [1] = qHTS assay for small molecules that induce genotoxicity in human embryonic kidney cells expressing luciferase-tagged ATAD5 (AID 651632); further: nearly all actives have a fitted effect of over 15% in size
# Method in brief: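 HEK293T cells carrying luciferase-tagged ATAD5 were given compound or DMSO vehicle and incubated 16 hr at 37C, 5% CO2. Luciferase activity was read after 30 min at room temperature with Amplite; a rise signals genotoxic stress.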
# [2] = qHTS assay for small molecule agonists of the p53 signaling pathway - cell viability (AID 651633; calls by dose curve;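 further: p53RE-bla HCT reporter cells with a stable beta-lactamase p53 reporter; series mostly up to about 83 µM; nearly all actives have a fitted effect of over 30% in size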)
# Method in brief: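 Viability counter-read: CellTiter-Glo luminescence (30 min, room temperature) in the same p53RE-bla plates. These plates had been exposed to compounds for 16 h at 37 C.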
# [3] = qHTS assay for small molecules that induce genotoxicity in human embryonic kidney cells expressing luciferase-tagged ATAD5 - cell viability (AID 651634; calls by dose curve; further: nearly all actives have a fitted effect of over 25% in size)
# Method in brief: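 HEK293T cells carrying luciferase-tagged ATAD5, 2,000 cells/well, exposed to compound for 15.5 hr at 37C. Viability read as live-cell protease activity by CellTiter-Fluor fluorescence after 30 min at 37C.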
# [4] = qHTS assay for small molecule disruptors of the mitochondrial membrane potential - cell viability (AID 720634; calls by dose curve;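 further: human HepG2 liver cancer cells; series mostly up to about 83 µM; nearly all actives have a fitted effect of over 20% in size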)
# Method in brief: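 HepG2 cells, 2,000 per well, attached overnight, then treated 1 hr at 37 C, 5% CO2. Viability read as ATP by CellTiter-Glo luminescence after 30 min at room temperature. Read in the same wells as the m-MPI membrane-potential dye assay.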
# [5] = qHTS assay for small molecule disruptors of the mitochondrial membrane potential (AID 720635); further: potency means the concentration at half of the fitted maximal effect
# Method in brief: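 Mitochondrial membrane potential tracked with Mito-MPS dye, red aggregates (ex 540/em 590 nm) against green monomers (ex 490/em 535 nm). Compound treatment 1 hr at 37C, dye 30 min in HepG2.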
# [6] = qHTS assay to test for compound auto fluorescence at 590 nm (red) in HepG2 cells (AID 720674)
# Method in brief: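 We screened compounds on adherent HepG2 cells, incubating them for an hour at 37 C in 5% CO2 before reading emission at 590 nm under 540 nm excitation; values reflect equivalence to Rose Bengal sodium fluorescence.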
# [7] = qHTS assay to test for compound auto fluorescence at 535 nm (green) in HepG2 cells (AID 720675)
# [8] = qHTS assay to test for compound auto fluorescence at 590 nm (red) in HEK293 cells (AID 720679)
# Method in brief: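 We plated HEK293 cells in 10% dialyzed FBS medium, let them adhere for 4-5 hr, then added 23 nL compound. Overnight at 37C and 5% CO2 preceded fluorescence measurement at 540/590nm.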
# [9] = qHTS assay to test for compound auto fluorescence at 535 nm (green) in HEK293 cells (AID 720680)
# [10] = qHTS assay to test for compound auto fluorescence at 460 nm (blue) in HEK293 cell free culture (AID 720681)
# Method in brief: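 Blue fluorescence (Ex 405/Em 460 nm, triamterene-equivalent) was read immediately after pin transfer of compound or DMSO into medium (DMEM, 10% FBS) without cells.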
# [11] = qHTS assay to test for compound auto fluorescence at 535 nm (green) in HEK293 cell free culture (AID 720682)
# Method in brief: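 Read-out: 485/535 nm fluorescence intensity, calibrated against fluorescein. Medium only (DMEM + 10% FBS, no cells); test compound or DMSO vehicle added by pintool before plate reading.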
# [12] = qHTS assay to test for compound auto fluorescence at 590 nm (red) in HEK293 cell free culture (AID 720683)
# Method in brief: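 Red-channel autofluorescence of compounds in culture medium (DMEM, 10% FBS), no cells, measured at 540/590 nm. Rose Bengal sodium is the reference fluorophore for equivalence.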
# [13] = qHTS assay to test for compound auto fluorescence at 590 nm (red) in HepG2 cell free culture (AID 720684)
# Method in brief: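 Plate contents were MEM with 10% FBS plus test compound or DMSO, no cells. Fluorescence was recorded with 540 nm excitation and 590 nm emission.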
# [14] = qHTS assay to test for compound auto fluorescence at 460 nm (blue) in HepG2 cell free culture (AID 720685)
# Method in brief: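 Compound (23 nL) or DMSO pinned into cell-free MEM with 10% FBS; blue fluorescence read at 405/460 nm excitation/emission, expressed as auto-fluorescence equivalency to triamterene.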
# [15] = qHTS assay to test for compound auto fluorescence at 535 nm (green) in HepG2 cell free culture (AID 720686)
# [16] = qHTS assay to test for compound auto fluorescence at 460 nm (blue) in HepG2 cells (AID 720687)
# Method in brief: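 Blue-channel autofluorescence (Ex/Em 405/460 nm, triamterene-equivalent) was measured after 1 hr compound exposure at 37 C, 5% CO2. Cells were HepG2, plated overnight at 37 C in MEM plus 10% FBS.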
# [17] = target: Glucocorticoid receptor (Homo sapiens) (UniProt P04150); assay: qHTS assay to identify small molecule agonists of the glucocorticoid receptor (GR) signaling pathway (AID 720691; active means well fitted activation curve with a large enough effect in the signal ratio in the repeat runs, not every such curve was filed as active; the % refers to the signal ratio)
# Method in brief: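 GR-bla HeLa cells carrying a GRE-driven beta-lactamase reporter, exposed to compounds for 18 h at 37 C. Reporter activation read as fluorescence after 2 h with LiveBLAzer B/G FRET substrate at room temperature.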
# [18] = target: Glucocorticoid receptor (Homo sapiens) (UniProt P04150); assay: qHTS assay to identify small molecule antagonists of the glucocorticoid receptor (GR) signaling pathway (AID 720692; active means well fitted inhibition curve with a large enough effect in the signal ratio in the repeat runs, not every such curve was filed as active; the % refers to the signal ratio)
# Method in brief: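 GR-bla HeLa cells carrying a GRE-driven beta-lactamase reporter received compound after 4 h plating, then dexamethasone (5 nM final). After 18 h at 37C, the FRET substrate was loaded for 2 h at room temperature and fluorescence read.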
# [19] = qHTS assay to test for compound auto fluorescence at 460 nm (blue) in HEK293 cells (AID 720678)
# Method in brief: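 Triamterene serves as the blue fluorophore standard. Compound signal at 405/460 nm is read in HEK293 wells (2,000 cells, 10% dialyzed FBS) after overnight treatment at 37C.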
# Sequence of Glucocorticoid receptor (Homo sapiens) (P04150 whole entry, looked up): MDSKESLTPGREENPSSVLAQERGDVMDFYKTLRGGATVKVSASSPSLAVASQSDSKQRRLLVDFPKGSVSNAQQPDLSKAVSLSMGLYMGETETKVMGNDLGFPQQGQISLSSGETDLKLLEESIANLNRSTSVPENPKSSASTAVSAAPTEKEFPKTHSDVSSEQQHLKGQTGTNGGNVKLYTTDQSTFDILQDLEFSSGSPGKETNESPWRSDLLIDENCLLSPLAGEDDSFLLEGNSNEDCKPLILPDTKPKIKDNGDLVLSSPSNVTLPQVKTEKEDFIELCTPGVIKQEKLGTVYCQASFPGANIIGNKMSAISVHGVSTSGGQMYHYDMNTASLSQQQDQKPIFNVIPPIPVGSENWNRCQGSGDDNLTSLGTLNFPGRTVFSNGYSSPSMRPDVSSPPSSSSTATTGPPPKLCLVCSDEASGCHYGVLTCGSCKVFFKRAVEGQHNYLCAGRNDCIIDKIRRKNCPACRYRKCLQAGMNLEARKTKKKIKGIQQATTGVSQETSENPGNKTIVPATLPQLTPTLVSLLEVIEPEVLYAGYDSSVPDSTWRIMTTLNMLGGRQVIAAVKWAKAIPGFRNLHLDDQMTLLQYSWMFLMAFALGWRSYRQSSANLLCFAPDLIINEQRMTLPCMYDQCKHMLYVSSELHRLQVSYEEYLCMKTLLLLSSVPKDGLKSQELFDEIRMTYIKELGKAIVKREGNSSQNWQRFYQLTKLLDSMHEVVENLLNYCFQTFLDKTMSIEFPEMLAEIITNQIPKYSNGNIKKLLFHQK
SMILES,Potency [1],Potency [2],Potency [3],outcome [4],Potency [5],outcome [6],outcome [7],outcome [8],outcome [9],Potency [10],outcome [11],outcome [12],outcome [13],Potency [14],outcome [15],Potency [16],Potency [17],Potency [18],Potency [19]
O=C1[C@@H]2[C@H]3CC[C@H](C3)[C@@H]2C(=O)N1CCCCN1CCN(c2ncccn2)CC1,inactive,inactive,inactive,inactive,inactive,inactive,inactive,inactive,inactive,inactive,inactive,inactive,inactive,inactive,inactive,inactive,inactive,inactive,–
CCN(CC)CCOc1ccccc1C(=O)CCc1ccccc1,inactive,inactive,inactive,inactive,–,inactive,inactive,inactive,inactive,inactive,inactive,inactive,inactive,inactive,inactive,inactive,–,–,inactive
COc1cc(S(=O)(=O)Nc2ccccc2)c(OC)cc1N,inactive,inactive,inactive,inactive,–,inactive,inactive,–,inactive,inactive,inactive,inactive,inactive,inactive,inactive,inactive,–,inactive,inactive
CSCC[C@H](NC(=O)[C@H](Cc1c[nH]c2ccccc12)NC(=O)CCNC(=O)OC(C)(C)C)C(=O)N[C@@H](CC(=O)O)C(=O)N[C@@H](Cc1ccccc1)C(N)=O,inactive,inactive,inactive,inactive,inactive,–,inactive,inactive,inactive,inactive,inactive,inactive,inactive,inactive,–,–,inactive,inactive,inactive
O=C(O)c1cccc(C[C@@H]2COc3ccc(OCc4nc5cc(F)ccc5s4)cc3[C@@H]2O)c1,inactive,inactive,inactive,inactive,54.5 µM (active),–,inactive,inactive,–,inactive,inactive,inactive,inactive,–,inactive,inactive,inactive,–,inactive
Cc1ccc2c(c1[N+](=O)[O-])C(=O)c1ccccc1C2=O,inactive,inactive,inactive,inactive,1.2 µM (active),inactive,inactive,inactive,inactive,inactive,inactive,inactive,inactive,inactive,–,–,–,–,–
CC(C)OC(=O)c1ccccc1C(=O)OC(C)C,inactive,inactive,inactive,inactive,inactive,inactive,inactive,inactive,inactive,inactive,inactive,inactive,inactive,inactive,inactive,inactive,inactive,inactive,–
